Assay results: PubChem BioAssay (NCATS)
Inconclusive results are not listed. Entries that show only a call come without a potency. Activity calls are given as the source filed them. Unless noted, calls come from the whole dose curve; as a rule, active = well fitted curve in the direction sought with a large enough effect; inconclusive = small, poorly fitted or top-dose-only effect, or another doubt; inactive = no such curve, though single readings can be large; an effect the other way counts as inactive or inconclusive.

Columns and labels:
[1] = Nrf2 qHTS screen for inhibitors: Validation (AID 493153; active = well fitted inhibition curve with a large enough effect in the main read-out, with a control signal flat, not every such curve was filed as active); conditions: Potency: luciferase luminescence; viability change: measured here: cytotoxicity max response
In short: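 Concentration-response on A549 ARE_Fluc reporter cells exposed 18-24 h at 37 C, 5% CO2. Cytotoxicity read first by CellTiter-Fluor fluorescence (Ex 405/Em 525), then Nrf2 inhibition by BugLite luminescence after 15 min.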

[2] = qHTS for Inhibitors of Cell Surface uPA Generation: Validation Assay (AID 493164);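 note: RAW 264.7 macrophage cells exposed to compound for 18 h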
In short: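 ATP-Lite luminescence read-out: ATP remains high when uPA activity-dependent LF translocation into the cytoplasm is blocked. RAW 264.7 cells, 18 h compound exposure at 37 C; 7-point titration, 2.45 nM to 38.3 uM final.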

[3] = biological target: Galactokinase (Homo sapiens) (UniProt P51570); assay: qHTS Validation Assay for Inhibitors of Human Galactokinase (GALK) (AID 493189)
Chain of Galactokinase (Homo sapiens) (P51570 whole entry, looked up): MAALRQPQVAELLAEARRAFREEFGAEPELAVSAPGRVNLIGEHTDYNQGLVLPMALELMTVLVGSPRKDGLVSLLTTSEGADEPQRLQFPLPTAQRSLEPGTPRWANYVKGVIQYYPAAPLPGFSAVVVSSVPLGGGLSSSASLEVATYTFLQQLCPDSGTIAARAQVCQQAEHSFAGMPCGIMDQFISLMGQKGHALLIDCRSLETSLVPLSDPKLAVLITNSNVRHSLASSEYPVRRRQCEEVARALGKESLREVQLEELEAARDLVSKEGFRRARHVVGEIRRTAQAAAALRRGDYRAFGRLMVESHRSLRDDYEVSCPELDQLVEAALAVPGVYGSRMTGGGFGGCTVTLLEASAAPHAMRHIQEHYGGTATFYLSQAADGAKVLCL
In short: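 Luminescence from leftover ATP (Kinase-Glo Plus, 10 min) served as read-out after a 1 h room-temperature reaction of 5 nM GALK, 100 uM galactose and 35 uM ATP at pH8.0.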

[4] = Validation screen for small molecules that induce DNA re-replication in SW480 colon adenocarcinoma cells (AID 504364)
In short: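 Image-based DNA content read-out: Hoechst stain 40 min, total nuclear fluorescence intensity (ex 405 nm, em 500-530 nm) after 48 h compound exposure of 250 SW480 cells/well at 37 C, 5% CO2, versus DMSO vehicle.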

[5] = biological target: Peptidyl-prolyl cis-trans isomerase NIMA-interacting 1 (Homo sapiens) (UniProt Q13526); assay: qHTS Validation Assay to Find Inhibitors of Pin1 (AID 504536; active = well fitted inhibition curve with a large enough effect in the polarisation, with a control signal flat, not every such curve was filed as active; the % refers to the polarisation; note: potency is the fitted concentration of half-maximal effect)
Chain of Peptidyl-prolyl cis-trans isomerase NIMA-interacting 1 (Homo sapiens) (Q13526 whole entry, looked up): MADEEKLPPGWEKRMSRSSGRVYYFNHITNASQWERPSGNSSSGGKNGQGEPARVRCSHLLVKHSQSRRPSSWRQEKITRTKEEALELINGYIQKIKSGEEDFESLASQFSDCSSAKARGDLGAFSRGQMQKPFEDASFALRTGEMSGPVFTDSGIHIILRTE
In short: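 Fluorescence polarization competition: compounds (titration) displace HiFluor-488-labeled Pin1-1b peptide from Pin1 (0.3 uM final) in pH 7.5 HEPES buffer with DTT, 10 min at room temperature; %Activity normalized to no-enzyme wells, curves fitted.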

[6] = biological target: Phosphoglycerate kinase, glycosomal (Trypanosoma brucei brucei) (UniProt P07378); assay: qHTS Validation Assay to Find Inhibitors of Phosphoglycerate Kinase (AID 504547)
Chain of Phosphoglycerate kinase, glycosomal (Trypanosoma brucei brucei) (P07378 whole entry, looked up): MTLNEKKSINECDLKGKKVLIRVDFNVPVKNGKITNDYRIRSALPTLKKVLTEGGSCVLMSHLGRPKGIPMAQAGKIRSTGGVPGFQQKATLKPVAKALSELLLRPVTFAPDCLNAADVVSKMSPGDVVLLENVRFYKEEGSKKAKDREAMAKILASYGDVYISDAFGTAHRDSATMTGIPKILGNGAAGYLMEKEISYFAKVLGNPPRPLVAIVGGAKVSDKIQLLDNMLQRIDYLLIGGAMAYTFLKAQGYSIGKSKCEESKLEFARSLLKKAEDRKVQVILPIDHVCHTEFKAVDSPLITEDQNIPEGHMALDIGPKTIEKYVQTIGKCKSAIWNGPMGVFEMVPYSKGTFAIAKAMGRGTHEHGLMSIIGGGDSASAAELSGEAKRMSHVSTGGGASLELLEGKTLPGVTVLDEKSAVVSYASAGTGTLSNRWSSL
In short: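 Luminescence end-point (Kinase-Glo Plus, 10 min) after a 60 min room-temperature coupled reaction. GAPDH at 100nM final supplies 1,3-BPG to PGK. Buffer: 100mM TEA pH 7.6, 5mM MgCl2, 0.01% Tween-20. Wells lacking PGK served as controls.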

[7] = biological target: phosphoglycerate mutase (Leishmania major) (UniProt Q4Q090); assay: qHTS Validation Assay to Find Inhibitors of Phosphoglycerate Mutase (AID 504548); conditions: Potency: inhibition qHTS;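 note: end-point luminescence from Kinase-GloPlus after the PGAM reaction; series mostly up to about 58 µM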
Chain of phosphoglycerate mutase (Leishmania major) (Q4Q090 1-553): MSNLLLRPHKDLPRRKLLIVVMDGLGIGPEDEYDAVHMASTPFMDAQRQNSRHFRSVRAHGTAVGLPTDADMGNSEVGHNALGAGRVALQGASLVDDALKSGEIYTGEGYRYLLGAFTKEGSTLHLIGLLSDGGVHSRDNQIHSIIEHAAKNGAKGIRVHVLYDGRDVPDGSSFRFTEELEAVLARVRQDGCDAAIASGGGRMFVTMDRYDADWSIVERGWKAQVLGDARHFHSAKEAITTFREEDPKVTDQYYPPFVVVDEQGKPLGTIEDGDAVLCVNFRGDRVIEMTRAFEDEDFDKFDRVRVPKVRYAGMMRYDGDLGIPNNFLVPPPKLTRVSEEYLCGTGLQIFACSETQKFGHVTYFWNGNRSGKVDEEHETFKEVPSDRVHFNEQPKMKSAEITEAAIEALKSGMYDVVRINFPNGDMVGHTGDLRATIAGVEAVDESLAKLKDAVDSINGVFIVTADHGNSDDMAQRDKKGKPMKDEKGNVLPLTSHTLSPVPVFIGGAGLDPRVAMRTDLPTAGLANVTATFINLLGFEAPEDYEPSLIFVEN
In short: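 Inhibition of L. major PGAM was assessed by Kinase-GloPlus luminescence following a 45-minute room-temperature reaction with enzyme at 1.25nM final.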

[8] = qHTS for Inhibitors of ATXN expression: Validation of Cytotoxic Assay (AID 588349)
In short: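 Cytotoxicity counter-screen: ATP-based luminescent viability (CellTiter Glo) after 72 hr exposure of HEK293 cells to a compound titration at 37 degrees C.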

[9] = biological target: DNA dC->dU-editing enzyme APOBEC-3G (Homo sapiens) (UniProt Q9HC16); assay: qHTS for inhibitors of Vif-A3G interactions: Validation (AID 588379)
Chain of DNA dC->dU-editing enzyme APOBEC-3G (Homo sapiens) (Q9HC16 whole entry, looked up): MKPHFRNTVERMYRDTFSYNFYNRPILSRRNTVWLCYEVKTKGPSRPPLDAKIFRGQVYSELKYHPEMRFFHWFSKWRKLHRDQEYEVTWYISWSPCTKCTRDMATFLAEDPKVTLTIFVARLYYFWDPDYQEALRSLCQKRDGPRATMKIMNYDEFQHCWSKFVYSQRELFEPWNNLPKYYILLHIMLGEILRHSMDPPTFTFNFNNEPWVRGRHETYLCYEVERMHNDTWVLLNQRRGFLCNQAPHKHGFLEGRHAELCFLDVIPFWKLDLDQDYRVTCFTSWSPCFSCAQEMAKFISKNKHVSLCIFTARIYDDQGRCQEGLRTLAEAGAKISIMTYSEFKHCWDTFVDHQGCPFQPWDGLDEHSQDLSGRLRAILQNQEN
In short: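 Yellow fluorescence (Ex 488, Em 500-530) of Vif-coexpressing HeLa A3G-eYFP cells, scanned by Acumen cytometer, reports blocked A3G degradation. Cells plated at 700/well overnight at 37 deg C before compound addition, then a further overnight compound incubation at 37 deg C.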

[10] = biological target: Ubiquitin carboxyl-terminal hydrolase 1 (Homo sapiens) (UniProt O94782); assay: Inhibitors of USP1/UAF1: Pilot qHTS (AID 504865); note: nearly all actives have a fitted effect of over 35% in size; note: potency is the fitted concentration of half-maximal effect
Chain of Ubiquitin carboxyl-terminal hydrolase 1 (Homo sapiens) (O94782 whole entry, looked up): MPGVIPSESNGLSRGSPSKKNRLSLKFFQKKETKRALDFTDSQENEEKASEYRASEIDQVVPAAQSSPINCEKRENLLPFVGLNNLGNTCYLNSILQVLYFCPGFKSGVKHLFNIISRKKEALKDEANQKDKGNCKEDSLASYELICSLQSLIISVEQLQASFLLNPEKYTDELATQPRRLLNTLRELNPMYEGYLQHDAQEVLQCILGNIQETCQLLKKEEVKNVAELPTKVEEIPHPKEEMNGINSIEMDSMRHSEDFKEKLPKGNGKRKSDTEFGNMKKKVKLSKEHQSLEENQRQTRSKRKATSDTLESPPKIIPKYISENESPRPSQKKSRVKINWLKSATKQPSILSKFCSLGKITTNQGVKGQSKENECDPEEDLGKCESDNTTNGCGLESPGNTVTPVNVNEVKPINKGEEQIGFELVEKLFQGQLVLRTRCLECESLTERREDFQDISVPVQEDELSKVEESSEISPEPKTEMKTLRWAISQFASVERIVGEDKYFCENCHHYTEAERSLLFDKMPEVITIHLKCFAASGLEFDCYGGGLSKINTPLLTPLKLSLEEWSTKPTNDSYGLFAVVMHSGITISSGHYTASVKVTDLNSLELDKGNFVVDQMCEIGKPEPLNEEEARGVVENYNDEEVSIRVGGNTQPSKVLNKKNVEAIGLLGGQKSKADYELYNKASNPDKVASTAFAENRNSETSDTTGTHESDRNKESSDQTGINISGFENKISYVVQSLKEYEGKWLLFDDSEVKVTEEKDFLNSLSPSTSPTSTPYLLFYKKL
In short: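 1nM USP1/UAF1 + cpd, 15 min RT; start w/ Ub-Rho 150nM final; kinetic FL 480/540 nm, 6 reads q60 s. Buffer 50mM HEPES pH 7.8, 0.5mM EDTA, 1mM TCEP, 0.01% Tween-20, 0.1 mg/ml BSA.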

[11] = qHTS for Inhibitors of ATXN expression: Validation (AID 588378); note: series mostly up to about 57 µM; nearly all actives have a fitted effect of over 75% in size
In short: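 Cells: HEK293-ATXN2-FFLuc, phenol-red free DMEM, 2 h attachment. Compound pin-transfer, 24 h, 37 degrees C, 5% CO2. CellTiter-Fluor 30 min, Ex405/Em525; Bright-Glo 5 min, luminescence 2 s exposure.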

[12] = biological target: Bile acid receptor (Homo sapiens) (UniProt Q96RI1); assay: qHTS assay for small molecule antagonists of farnesoid X receptor signaling (AID 588526; calls by dose curve)
In short: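 Beta-lactamase reporter antagonist mode: HEK293T FXR-UAS-bla cells, titrated compound, CDCA stimulation, 16 h 37 C, CCF4 dye 2 h RT. Data normalized to CDCA 50 uM and DMSO; Hill-fit IC50.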

[13] = biological target: Glucocorticoid receptor (Homo sapiens) (UniProt P04150); assay: qHTS assay for small molecule agonists of glucocorticoid receptor signaling (AID 588532; active = well fitted curve in the direction sought with a large enough effect in the signal ratio, with a control signal flat; the % refers to the signal ratio); conditions: HeLa MMTV-bla, beta-lactamase ratio, agonist, 18 h; stronger effect = higher value; percent of dexamethasone control, DMSO zero
Chain of Glucocorticoid receptor (Homo sapiens) (P04150 whole entry, looked up): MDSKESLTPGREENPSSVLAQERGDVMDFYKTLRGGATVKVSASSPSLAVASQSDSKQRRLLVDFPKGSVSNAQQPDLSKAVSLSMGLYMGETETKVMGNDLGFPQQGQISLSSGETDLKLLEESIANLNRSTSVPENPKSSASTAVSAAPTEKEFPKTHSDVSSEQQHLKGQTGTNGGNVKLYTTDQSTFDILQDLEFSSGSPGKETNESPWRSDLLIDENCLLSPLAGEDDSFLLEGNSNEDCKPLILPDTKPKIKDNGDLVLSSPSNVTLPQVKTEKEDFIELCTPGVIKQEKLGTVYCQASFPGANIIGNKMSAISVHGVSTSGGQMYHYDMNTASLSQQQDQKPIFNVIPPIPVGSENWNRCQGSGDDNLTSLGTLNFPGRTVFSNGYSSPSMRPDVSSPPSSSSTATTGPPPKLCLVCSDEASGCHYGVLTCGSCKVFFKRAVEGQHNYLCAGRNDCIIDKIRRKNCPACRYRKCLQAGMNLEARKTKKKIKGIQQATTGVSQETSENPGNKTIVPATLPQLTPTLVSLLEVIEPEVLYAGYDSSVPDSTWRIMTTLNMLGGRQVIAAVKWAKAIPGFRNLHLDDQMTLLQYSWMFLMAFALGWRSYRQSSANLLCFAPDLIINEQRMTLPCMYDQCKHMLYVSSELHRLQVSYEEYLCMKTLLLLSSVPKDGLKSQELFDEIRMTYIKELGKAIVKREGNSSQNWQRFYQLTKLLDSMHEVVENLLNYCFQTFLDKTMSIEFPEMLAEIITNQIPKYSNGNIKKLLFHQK
In short: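 Using MMTV-bla HeLa cells in medium with 1% stripped FBS and 25 mM HEPES, compounds were titrated and incubated overnight-length (18 h). Beta-lactamase cleavage of CCF4 was quantified by dual-emission fluorescence.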

[14] = biological target: Glucocorticoid receptor (Homo sapiens) (UniProt P04150); assay: qHTS assay for small molecule antagonists of glucocorticoid receptor signaling (AID 588533; active = well fitted inhibition curve with a large enough effect in the signal ratio, with a control signal flat, not every such curve was filed as active; the % refers to the signal ratio;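 note: cells stimulated with 2 nM dexamethasone as agonist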; note: potency is the fitted concentration of half-maximal effect)
In short: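 Antagonist-mode qHTS: compound titrations added to GRE-bla HeLa cells, then dexamethasone 2 nM final; 18 h, 37 C. CCF4 FRET fluorescence normalized to dexamethasone and DMSO; IC50 from Hill fit.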

[15] = qHTS assay for small molecule antagonists of peroxisome proliferator-activated receptor delta signaling (AID 588535; active = well fitted inhibition curve with a large enough effect in the signal ratio, with a control signal flat, not every such curve was filed as active; the % refers to the signal ratio;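 for max response: cells co-treated with a PPAR-delta agonist as stimulator during compound exposure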); conditions: HEK293T PPARd-UAS-bla, beta-lactamase FRET ratio, 18 h; 460 nm channel
In short: (§1)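 Titrations were run on PPAR-delta-UAS-bla HEK293T cells in charcoal/dextran-stripped serum, incubated 18 h at 37 C. CCF4 fluorescence (460/530 nm) after 2 h RT; Hill equation yields IC50 and maximal response.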

[16] = biological target: Peroxisome proliferator-activated receptor delta (Homo sapiens) (UniProt Q03181); assay: as above
Chain of Peroxisome proliferator-activated receptor delta (Homo sapiens) (Q03181 whole entry, looked up): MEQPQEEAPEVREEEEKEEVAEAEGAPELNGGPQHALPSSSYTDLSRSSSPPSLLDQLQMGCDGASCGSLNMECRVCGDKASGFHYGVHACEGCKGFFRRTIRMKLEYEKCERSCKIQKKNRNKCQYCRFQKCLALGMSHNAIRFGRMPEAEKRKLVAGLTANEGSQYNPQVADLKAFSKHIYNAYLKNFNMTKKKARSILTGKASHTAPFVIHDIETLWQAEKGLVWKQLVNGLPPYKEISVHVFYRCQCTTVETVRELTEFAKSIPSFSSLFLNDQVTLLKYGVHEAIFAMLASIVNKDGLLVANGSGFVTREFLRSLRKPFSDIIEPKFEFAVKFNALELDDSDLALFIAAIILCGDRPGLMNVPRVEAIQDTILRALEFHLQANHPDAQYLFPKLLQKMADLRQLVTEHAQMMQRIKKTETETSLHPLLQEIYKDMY
In short: as §1

[17] = biological target: Estrogen receptor (Homo sapiens) (UniProt P03372); assay: qHTS assay for small molecule agonists of estrogen receptor alpha signaling (AID 588514; calls by dose curve; note: potency is the fitted concentration of half-maximal effect; nearly all actives have a fitted effect of over 70% in size)
Chain of Estrogen receptor (Homo sapiens) (P03372 whole entry, looked up): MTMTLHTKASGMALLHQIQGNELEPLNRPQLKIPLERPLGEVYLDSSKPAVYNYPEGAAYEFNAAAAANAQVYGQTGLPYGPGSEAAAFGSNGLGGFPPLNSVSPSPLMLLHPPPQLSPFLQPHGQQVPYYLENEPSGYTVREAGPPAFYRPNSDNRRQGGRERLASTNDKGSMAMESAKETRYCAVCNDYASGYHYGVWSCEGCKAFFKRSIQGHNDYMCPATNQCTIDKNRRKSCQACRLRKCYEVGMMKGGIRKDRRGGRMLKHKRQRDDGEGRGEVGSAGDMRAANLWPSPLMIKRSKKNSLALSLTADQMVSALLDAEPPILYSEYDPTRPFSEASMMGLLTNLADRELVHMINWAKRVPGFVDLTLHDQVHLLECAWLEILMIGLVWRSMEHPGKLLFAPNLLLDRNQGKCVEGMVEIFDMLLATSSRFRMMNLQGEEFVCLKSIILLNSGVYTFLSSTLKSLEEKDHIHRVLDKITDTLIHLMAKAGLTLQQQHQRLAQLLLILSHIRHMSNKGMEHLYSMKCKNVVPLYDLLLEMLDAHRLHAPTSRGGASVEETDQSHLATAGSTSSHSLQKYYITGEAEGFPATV
In short: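 EC50 and efficacy came from Hill fits of beta-lactamase reporter signal (CCF4 dye, 2 h at room temperature) scaled between DMSO and 20 nM 17-beta-estradiol. Agonist mode: HEK293 ER-alpha-UAS-bla cells in charcoal/dextran-stripped serum medium, 18 h compound exposure at 37 C.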

SMILES	Potency [1]	viability change [1] [%]	outcome [2]	Potency [3]	Potency [4]	Potency [5]	Potency [6]	Potency [7]	Potency [8]	Potency [9]	Potency [10]	Potency [11]	outcome [12]	activation [13]	Potency [14]	max response [15] [%]	outcome [16]	Potency [17]
CCCC[C@@]1(C2CCCC2)Cc2cc(OCC(=O)O)c(Cl)c(Cl)c2C1=O	inactive	-6.32	inactive	inactive	inactive	inactive	inactive	inactive	inactive	–	–	–	–	–	–	–	–	–
COC(=O)C(C)(N)Cc1ccc(O)cc1 (stereo not drawn)	inactive	-3.06	inactive	inactive	inactive	inactive	inactive	inactive	inactive	–	–	–	–	–	–	–	–	–
OC1(c2ccc(Cl)cc2)CCN(Cc2c[nH]c3ccccc23)CC1	inactive	-2.32	inactive	inactive	inactive	inactive	inactive	inactive	inactive	inactive	–	–	–	–	–	–	–	–
CC(=O)C(C)=O	inactive	-3.11	inactive	inactive	inactive	inactive	inactive	inactive	inactive	–	inactive	inactive	inactive	6.3% (inactive)	inactive	5.57	inactive	–
COC1(C2=NCCN2)COc2ccccc2O1 (stereo not drawn)	inactive	-0.853	inactive	inactive	inactive	inactive	inactive	inactive	inactive	–	–	inactive	–	–	–	–	–	–
Cc1cccc(C)c1OCC(N)C(C)C (stereo not drawn)	inactive	4.6	inactive	inactive	inactive	inactive	inactive	inactive	inactive	–	–	inactive	–	–	–	–	–	–
COc1ccccc1N1CCN(CCCCN2C(=O)c3ccccc3C2=O)CC1	inactive	4.76	inactive	inactive	inactive	inactive	inactive	inactive	inactive	inactive	inactive	inactive	–	–	–	–	–	–
N[C@@H](Cc1ccc(O)c(I)c1)C(=O)O	inactive	-2.22	inactive	inactive	inactive	inactive	inactive	inactive	inactive	–	–	inactive	–	–	–	–	–	–
CCCc1c(-c2ccc(O)cc2)nn(-c2ccc(O)cc2)c1-c1ccc(O)cc1	inactive	-5.33	inactive	inactive	inactive	inactive	inactive	inactive	–	inactive	inactive	–	–	–	28.2 µM (active)	–	–	0.0112 µM (active)
O=c1ccc2c(OCCCCc3ccccc3)c3ccoc3cc2o1	inactive	4.36	inactive	inactive	inactive	inactive	inactive	inactive	inactive	–	–	inactive	–	–	–	–	–	–
Cc1nc(N=Nc2ccc(C(=O)O)cc2)c(COP(=O)(O)O)c(C=O)c1O	inactive	-9.24	inactive	inactive	inactive	26.9 µM (active)	inactive	inactive	–	–	22.4 µM (active)	inactive	–	–	–	–	–	–
CN[C@H](CC(=O)O)C(=O)O	inactive	-4.15	inactive	inactive	inactive	inactive	inactive	inactive	inactive	inactive	–	–	–	–	–	–	–	–
c1ccc(CN2CCC3(CCCc4ccccc43)CC2)cc1	inactive	-10.2	inactive	inactive	inactive	inactive	inactive	–	–	–	inactive	–	–	–	–	–	–	–
CCCOC(=O)c1c(-c2ccccc2)nc(CC)c(C(=O)SCC)c1CCC	inactive	-5.09	inactive	inactive	inactive	inactive	inactive	inactive	inactive	–	–	inactive	–	–	–	–	–	–
NS(=O)(=O)c1cccc2c1c([N+](=O)[O-])cc1nc(O)c(O)nc12	inactive	-15.2	inactive	inactive	inactive	–	inactive	inactive	–	inactive	–	inactive	–	–	–	–	–	–
NC1(C(=O)O)CC1	inactive	4.01	inactive	inactive	–	inactive	inactive	inactive	inactive	–	inactive	inactive	–	–	–	–	–	–
CCCn1c(=O)c2[nH]c(C3CCCC3)nc2n(CCC)c1=O	inactive	-6.17	inactive	inactive	–	inactive	inactive	inactive	inactive	inactive	inactive	inactive	–	–	–	–	–	–
O[Si](CCCN1CCCCC1)(c1ccc(F)cc1)C1CCCCC1 (stereo not drawn)	inactive	-4.41	inactive	inactive	–	inactive	inactive	inactive	–	–	inactive	–	–	–	–	–	–	–
COc1cccc(OC)c1OCCNCC1CSc2ccccc2O1 (stereo not drawn)	inactive	-8.63	inactive	inactive	–	inactive	inactive	–	–	–	–	–	–	–	–	–	–	–
C=CCN1CCc2c(cc(O)c(O)c2Cl)C(c2ccccc2)C1 (stereo not drawn)	inactive	-2.43	inactive	inactive	–	inactive	inactive	inactive	–	–	inactive	–	–	–	–	–	–	–
